RPL19A TOR yeast: modulators of TOR pathway RPL19A-GFP in S. cerevisiae | S. cerevisiae RPL19A-GFP strain, flow cytometry, 3 h; hits give low values | percent response vs DMSO, % at 10 µM | 330,000 tested, 0.3% active | AID 2025;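 active = percent response vs DMSO below 50%; inconclusive = fewer than 70 events counted for the yeast strain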;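 also: median channel GFP fluorescence of the barcoded RPL19A-GFP strain; ratio of sample median GFP to plate DMSO average so 100% = DMSO; lower means less RPL19A-GFP as with rapamycin TOR inhibition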
VLA-4 inh: inhibition in a human VLA-4 binding assay; inhibition, % (about 7 µM as worked out from the volumes in the protocol); P13612; VLA-4 expressing cells, ligand binding flow cytometry; 330,000 tested, 0.2% active; in the data active = inhibition above about 50%
Target sequence (P13612 whole entry, looked up): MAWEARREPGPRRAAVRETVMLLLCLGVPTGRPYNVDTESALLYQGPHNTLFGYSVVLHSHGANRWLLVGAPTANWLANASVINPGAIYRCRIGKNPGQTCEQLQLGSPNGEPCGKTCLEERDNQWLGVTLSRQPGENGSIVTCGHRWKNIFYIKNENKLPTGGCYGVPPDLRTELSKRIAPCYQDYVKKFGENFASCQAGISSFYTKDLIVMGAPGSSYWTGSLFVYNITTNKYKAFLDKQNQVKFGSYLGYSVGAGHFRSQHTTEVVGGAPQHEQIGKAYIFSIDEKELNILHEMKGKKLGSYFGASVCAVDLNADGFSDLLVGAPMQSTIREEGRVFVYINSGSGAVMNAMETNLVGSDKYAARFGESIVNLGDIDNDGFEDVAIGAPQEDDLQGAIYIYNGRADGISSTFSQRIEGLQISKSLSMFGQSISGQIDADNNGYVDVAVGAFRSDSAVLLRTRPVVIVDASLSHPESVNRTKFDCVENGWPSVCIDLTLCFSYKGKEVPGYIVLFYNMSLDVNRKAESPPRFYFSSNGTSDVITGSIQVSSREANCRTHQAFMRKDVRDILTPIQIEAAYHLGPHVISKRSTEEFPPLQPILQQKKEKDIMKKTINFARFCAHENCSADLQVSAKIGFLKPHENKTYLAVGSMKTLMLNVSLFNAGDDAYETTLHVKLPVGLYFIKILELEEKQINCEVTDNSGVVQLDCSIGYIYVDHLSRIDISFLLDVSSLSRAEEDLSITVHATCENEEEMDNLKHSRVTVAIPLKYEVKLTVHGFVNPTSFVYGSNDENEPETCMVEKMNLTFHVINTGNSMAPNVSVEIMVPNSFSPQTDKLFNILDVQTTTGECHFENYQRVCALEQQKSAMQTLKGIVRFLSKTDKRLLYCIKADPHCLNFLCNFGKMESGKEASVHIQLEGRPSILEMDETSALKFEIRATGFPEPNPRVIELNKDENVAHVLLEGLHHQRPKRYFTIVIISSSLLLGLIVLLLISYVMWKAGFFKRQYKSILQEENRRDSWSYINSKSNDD
AGP1-GFP MLPCN: alters AGP1-GFP fluorescence in TOR pathway yeast screen; 320,000 tested, 0.02% active; GFP response vs DMSO, % at 10 µM; S. cerevisiae AGP1-GFP multiplex flow cytometry, 3 h; GFP as percent of DMSO wells;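 active = GFP response relative to DMSO above a set limit, near screen average plus 3 SD, cut at about 150% in these data; inconclusive = fewer than 70 cells counted for the yeast strain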;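 also: median GFP channel fluorescence of the gated AGP1 strain per well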
CIT2 TOR yeast: modulators of TOR pathway CIT2-GFP in S. cerevisiae; S. cerevisiae CIT2-GFP strain, flow cytometry, 3 h; 100 means same as DMSO wells; AID 2029; GFP response vs DMSO, % at 10 µM; 320,000 tested, 0.065% active;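 active = GFP response relative to DMSO above a set limit, near the screen mean plus 3 SD, cut at about 150% in these data; inconclusive = Fewer than 70 cells measured for a yeast strain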;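 also: ratio of well median GFP fluorescence to mean of DMSO wells on the plate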
MEP2-GFP yeast: alters MEP2-GFP fluorescence in TOR pathway yeast screen; 330,000 tested, 0.51% active; S. cerevisiae MEP2-GFP strain, flow cytometry GFP, 3 h; 100% = DMSO control level; GFP response vs DMSO, % at 10 µM; AID 2016;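 active = GFP response versus DMSO above a set limit, roughly screen mean plus 3 SD, cut at about 180% in these data; inconclusive = fewer than 70 cells counted for a yeast strain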;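 also: median GFP fluorescence of the barcode-gated MEP2-GFP cells per well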
LAP4-GFP MLPCN: alters LAP4-GFP fluorescence in TOR pathway yeast screen; GFP response vs DMSO, % at 10 µM; S. cerevisiae LAP4-GFP multiplex, flow cytometry GFP, 3 h; median GFP as percent of DMSO wells; 320,000 tested, 0.34% active;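 active = GFP response vs DMSO above a set limit, about the screen mean plus 3 SD, cut at about 150% in these data; inconclusive = under 70 cell events counted for the yeast strain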
Numbers without * were called inactive; i = inactive; ? = inconclusive; · = no result shown; + = active, no number; [ ] = another dose, or the depositor's remark. Only some compounds are listed: those with a hit (about 1.1% of all), similar ones and a draw of the others.

SMILES	RPL19A TOR yeast	VLA-4 inh	AGP1-GFP MLPCN	CIT2 TOR yeast	MEP2-GFP yeast	LAP4-GFP MLPCN
CCOC(=O)C1CCCN(c2c(C(=O)c3ccccc3)cnc3ccccc23)C1 (stereo not drawn)	112	-17	104	190*	195*	128
O=C(CSc1cc(Cl)ccc1Cl)NCCN1C(=O)CSC1=O	102	7	102	98	114	102
Cc1ccc(NC(=S)c2nc3ccccc3[nH]2)c(C)c1	92	9	87	79	96	119
O=C(Nc1nccs1)C(F)(F)C(F)(F)C(F)(F)C(=O)Nc1nccs1	31*[may fluoresce violet]	-2	?	?	?	97
CCOC(=O)c1nn2c(C(F)(F)F)cc(-c3ccc(OC)cc3)nc2c1Br	106	2	103	110	111	92
Nc1ccc2nc(-c3cccc(-c4nc5ccc(N)cc5[nH]4)n3)[nH]c2c1	86	-10	35	?	+[may fluoresce violet]	102
O=C(CNC(=O)c1cccc([N+](=O)[O-])c1)NC1CCCc2ccccc21 (stereo not drawn)	95	4	96	101	98	103
COc1ccc(Br)cc1/C=N/NC(=O)Cn1nnnc1N	85	-3	46	84	122	336*
CCOC(=O)c1c(C)[nH]c(C(=O)COC(=O)c2[nH]c(C)c(C(C)=O)c2C)c1C	103	-20	108	113	107	110
O=C(Cn1c(=O)oc2cc(S(=O)(=O)N3CCCC3)ccc21)Nc1ccccc1Br	51	7	82	88	191*	97
O=C(CN1CCOCC1)N1CCc2ccccc2C(c2ccccc2)C1 (stereo not drawn)	25*[may fluoresce violet]	11	·	?	326*[may fluoresce violet]	93
COc1cc(/C=N/NC(=O)c2nnn(-c3nonc3N)c2C(C)C)ccc1OCc1ccc(F)cc1	101	4	100	104	110	100
COc1ccccc1C(=O)N/N=C(\C)CC(=O)Nc1ccc(Cl)cn1	94	-2	100	90	90	108
COc1ccc(S(=O)(=O)n2c([N+](=O)[O-])cnc2C)c(C)c1C	106	-2	103	104	109	101
Cc1cc2c(c(CO)c1CCO)C(=O)[C@@H](C)[C@@H]2O	114	3	103	101	102	101
COc1cc(C(=O)Nc2cc(S(C)(=O)=O)ccc2Cl)ccc1OCC(=O)N1CCOCC1	96	16	109	98	106	106
COc1ccc(C(=O)NC(=S)NCc2ccco2)cc1Br	100	2	75	103	97	121
COc1ccc(Cl)cc1NS(=O)(=O)c1ccc(OC)c(OC)c1	19*[may fluoresce violet]	-2	?	?	209*[may fluoresce violet]	101
CC(C)N(CCCNC(=O)c1ccc(CS(=O)(=O)c2c(Cl)cccc2Cl)o1)Cc1ccccc1	93	10	97	98	95	94
O=C(COc1ccc(Cl)cc1Cl)NCCSc1ccc(Cl)cc1	54	-2	?	?	212*[may fluoresce violet]	74
CCN(CC)c1ccc(NC(=O)COC(=O)c2cccs2)cc1	16*[may fluoresce violet]	8	?	?	243*[may fluoresce violet]	136
Cc1ccc(C)c(N2CC(C(=O)Nc3nccs3)CC2=O)c1 (stereo not drawn)	96	-48	97	101	98	98
CCCC1=C(C(=O)OCC)C(c2ccncc2)n2ncnc2N1 (stereo not drawn)	11*[may fluoresce violet]	4	?	?	194*[may fluoresce violet]	80
C[C@]12CCC[C@H](O1)c1c(cc3c(c1O)C(=O)c1c(O)cc(O)cc1C3=O)O2	99	i	104	102	109	114
CCCCNS(=O)(=O)c1ccc2nc(-c3cccnc3)cc(C(=O)NC3CC3)c2c1	102	-16	103	100	104	95
SMILES	RPL19A TOR yeast	VLA-4 inh	AGP1-GFP MLPCN	CIT2 TOR yeast	MEP2-GFP yeast	LAP4-GFP MLPCN
COC(=O)c1sccc1NC(=O)c1c(F)c(F)c(F)c(F)c1F	95	13	93	97	96	119
CC[n+]1ccc(/C=C/c2c[nH]c3ccccc23)cc1	106	-327	102	114	116	103
CCn1c(SCC(=O)NC2CC2)nnc1-c1ccc(OC)cc1	113	10	99	·	113	86
FC(F)(F)c1cnc(-c2cnc(-c3ccccn3)nc2)c(Cl)c1	93	17	109	110	110	155*
CC1CCCC(N2CCN(C(=O)c3ccc([N+](=O)[O-])cc3)CC2)C1 (stereo not drawn)	105	-1	100	105	108	95
CCCCNC(=O)c1oc2ccc(S(=O)(=O)N3CCCC3)cc2c1C	100	14	101	97	112	100
Cc1c(NC(=O)c2cc3nc(-c4ccc(Cl)cc4)cc(C(F)(F)F)n3n2)c(=O)n(-c2ccccc2)n1C	46*[may fluoresce violet]	-5	105	94	99	74
COc1ccc(N(CC(=O)N2CCC(C(N)=O)CC2)S(=O)(=O)c2ccccc2)cc1	42*[may fluoresce violet]	3	?	?	375*[may fluoresce violet]	74
COCCNc1nc(C)cc(-c2cc(-c3ccc(Cl)cc3)on2)n1	100	-12	107	99	103	116
CC1CCN(S(=O)(=O)c2nnc(NC(=O)c3cccc(Cl)c3)s2)CC1	93	-2	94	99	97	100
CCn1cnc2cc(NCc3nc4ccccc4n3C)ccc21	95	-2	94	·	91	92
CC1CN(CC(=O)NCc2ccc(F)cc2)CC(C)O1 (stereo not drawn)	96	-18	91	91	91	88
Cc1nc(CNS(=O)(=O)c2ccc(F)cc2)cs1	104	3	99	111	108	95
COc1cccc(C(=O)N2CCC(C(=O)NCc3ccc(C)cc3)CC2)c1	?	0	?	?	258*[may fluoresce red and violet]	92
COCCCNC(=O)CC(NS(=O)(=O)c1ccc(C)cc1)c1ccco1 (stereo not drawn)	·	-2	30	?	238*[may fluoresce violet]	92
CCOCCCn1c(=NC(=O)c2ccco2)c(C(=O)OCC)cc2c(=O)n3cccc(C)c3nc21	51	1	29	?	185*[may fluoresce violet]	105
CCN(CC)c1ccc(NC(=O)c2ccc3c(c2)OCO3)c(C)c1	105	23	100	103	105	92
O=C1CCCCC1c1cccc2ccccc12 (stereo not drawn)	85	17	16	?	177*[may fluoresce violet]	77

Source: PubChem BioAssay (NMMLSC)
